For nine molecules, Potency and outcome results are on record in PubChem BioAssay (Tox21).

A short description of experiment [1]: Nuclear factor erythroid 2-related factor 2/antioxidant responsive element (Nrf2/ARE) small molecule agonists: qHTS cell viability counter screen in human keratinocytes (AID 1919968; active = well fitted cell-killing curve with a large enough effect in the repeat runs; also: nearly all actives have a fitted effect of over 55% in size). Summed up:
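HaCaT ARE reporter line, 1,500 cells/well; 5 h settle, 37 C/5% CO2; cpd in DMSO pinned; 23 h exposure; CellTiter-Fluor, 1 h; fluorescence.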
Background: Quantitative high-throughput screening tests each substance at several concentrations.

A short description of experiment [2]: Nuclear factor erythroid 2-related factor 2/antioxidant responsive element (Nrf2/ARE) small molecule agonists: luciferase reporter gene qHTS assay in human keratinocytes (AID 1919969). Also: nearly all actives have a fitted effect of over 35% in size. In general terms: In a reporter assay the amount or activity of a reporter protein is the signal.
For experiment [3], the target named is Gonadotropin-releasing hormone receptor (Homo sapiens) (UniProt P30968). As to the kind of experiment: Human gonadotropin-releasing hormone receptor (GnRHR) small molecule agonists, calcium flux assay in GnRHR-HEK293 cells (AID 1920063). Also: nearly all actives have a fitted effect of over 35% in size. Summed up: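 GnRHR-HEK293, 1500 cells/well, 18 h 37 C/5% CO2; Ca dye 1 h 37 C; cpd pinned (DMSO), agonist mode; kinetic FL 480/540, 3 min, 1 s reads; 15 conc, n=3.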
Gonadotropin-releasing hormone receptor (Homo sapiens), sequence (P30968 whole entry, looked up): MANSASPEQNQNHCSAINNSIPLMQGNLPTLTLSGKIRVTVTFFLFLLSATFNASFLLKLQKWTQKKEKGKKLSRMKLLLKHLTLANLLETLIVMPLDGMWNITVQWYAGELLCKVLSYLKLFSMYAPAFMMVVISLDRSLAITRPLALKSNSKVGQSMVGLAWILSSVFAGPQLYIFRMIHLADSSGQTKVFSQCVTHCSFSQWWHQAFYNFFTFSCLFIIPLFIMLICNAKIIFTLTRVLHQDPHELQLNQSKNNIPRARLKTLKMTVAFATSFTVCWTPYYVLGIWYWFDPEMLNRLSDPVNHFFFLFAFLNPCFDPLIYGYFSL
A general note: A change in cytosolic calcium serves as a functional read-out for many receptors and channels.

Experiment [4] in a line: p53 small molecule agonists, cell-based qHTS assay with rat liver microsomes (AID 1963578). Summed up:
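Compound in DMSO added to p53RE-bla cells 5 h post-plating; rat microsomes/NADPH 0.5 mg/mL final; 16 h, 37 C; LiveBLAzer 2 h RT.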

The nature of experiment [5]: p53 small molecule agonists, cell-based qHTS assay with human liver microsomes: qHTS cell viability counter screen (AID 1963579). Also: nearly all actives have a fitted effect of over 45% in size. The procedure, abridged:
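HLM-supplemented (0.5 mg/mL final) and NADPH-supplemented (0.5 mg/mL final) p53RE-bla cultures, 4,000 cells per well, were dosed with compounds in DMSO for 16 h at 37 C; luminescent ATP detection (CellTiter-Glo, 30 min, room temperature) quantified surviving cells.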

The nature of experiment [6]: p53 small molecule agonists, cell-based qHTS assay with rat liver microsomes: qHTS cell viability counter screen (AID 1963580). Also: nearly all actives have a fitted effect of over 45% in size. The procedure, abridged:
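Intracellular ATP, by CellTiter-Glo luminescence, defines viability. HCT-116 p53RE-bla cells, 4,000 per well, were compound-treated in the presence of rat liver microsomes and NADPH for 16 h at 37 C.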

The nature of experiment [7]: p53 small molecule agonists, cell-based qHTS assay: qHTS cell viability counter screen (AID 1963581). Also: nearly all actives have a fitted effect of over 45% in size. Summed up: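 HCT-116 p53RE-bla cells, 4,000/well, plated 5 h before compound pin transfer; 16 h at 37 C; bla substrate 2 h RT; then CellTiter-Glo, 30 min RT, luminescence.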
A short description of experiment [8]: p53 small molecule agonists, cell-based qHTS assay (AID 1963582; active = well fitted activation curve with a large enough effect in the signal ratio in the repeat runs, not every such curve was filed as active; the % refers to the signal ratio). Summed up:
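Reporter line: p53RE-bla. Pre-incubation 5 h, 37 C, 5% CO2; compound (DMSO, pin tool) 16 h, 37 C; B/G FRET substrate 2 h RT; fluorescence intensity read.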

Experiment [9] concerns the target 5-hydroxytryptamine receptor 2A (Homo sapiens) (UniProt P28223). As to the kind of experiment: 5-hydroxytryptamine receptor 2A (HTR2A) small molecule antagonists, cell-based qHTS assay (AID 1963586). Also: nearly all actives have a fitted effect of over 45% in size. The procedure, abridged:
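Antagonist-mode intracellular calcium assay: DOI (4 nM) added after 5 min compound pre-incubation at room temperature to dye-loaded HTR2A-CHO cells. Fluorescence followed for 3 min, sampled every second.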

Experiment [10] shares this target. Briefly: 5-hydroxytryptamine receptor 2A (HTR2A) small molecule agonists, cell-based qHTS assay (AID 1963587). Also: nearly all actives have a fitted effect of over 30% in size. Summed up:
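Kinetic calcium-flux fluorescence (2 min, 1 sec intervals) after compound addition in agonist mode. HTR2A-CHO cells were cultured 18 h, then dye-loaded 1 h at 37 C.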

The nature of experiment [11]: cAMP Responsive Elements (CRE) small molecule agonists, cell-based qHTS assay (AID 1963590). Summed up: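 HEK 293T CRE-bla, 2,000 cells/well, 18 h preincubation 37 C/5% CO2; cpds (DMSO) pinned, 3 h; LiveBLAzer B/G FRET substrate, 2 h RT.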
Experiment [12] can be described thus: cAMP Responsive Elements (CRE) small molecule antagonists, cell-based qHTS assay (AID 1963591; active = well fitted inhibition curve with a large enough effect in the signal ratio in the repeat runs, not every such curve was filed as active; the % refers to the signal ratio). The procedure, abridged:
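Beta-lactamase reporter read by FRET substrate (LiveBLAzer B/G) after 2 h at room temperature. CRE-bla HEK293T cells had received compound plus 0.25 uM (final) NKH477 for 3 h at 37 °C.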

Experiment [13] concerns the target Beta-2 adrenergic receptor (Homo sapiens) (UniProt P07550). As to the kind of experiment: Adrenergic beta2 receptor (ADRB2) small molecule antagonists, cell-based qHTS assay (AID 1963592). Also: nearly all actives have a fitted effect of over 50% in size. Also: potency is read from the fitted curve at half-maximal effect. Summed up:
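Cells (CHO, stable ADRB2 overexpression) incubated 18-20hr at 37C; compounds added from DMSO; agonist mix (1nM isoproterenol, 100uM IBMX, 25uM Ro-20-1724) added; 0.5hr RT; d2-cAMP and anti-cAMP-cryptate added; 1hr RT; 665/615 nm read.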

The target of experiment [14] is D(2) dopamine receptor (Homo sapiens) (UniProt P14416). As to the kind of experiment: Dopamine D2 receptor (DRD2) small molecule agonists, cell-based qHTS assay (AID 1963594). Also: nearly all actives have a fitted effect of over 35% in size. The procedure, abridged: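 cAMP accumulation in DRD2-HEK293 cells measured by HTRF after 1 h detection; compounds added 10 min before NKH477 (200nM […]) forskolin-analogue stimulation, 30 min at room temperature, with Ro20-1724 present at 0.1 mM final.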
D(2) dopamine receptor (Homo sapiens), sequence (P14416 whole entry, looked up): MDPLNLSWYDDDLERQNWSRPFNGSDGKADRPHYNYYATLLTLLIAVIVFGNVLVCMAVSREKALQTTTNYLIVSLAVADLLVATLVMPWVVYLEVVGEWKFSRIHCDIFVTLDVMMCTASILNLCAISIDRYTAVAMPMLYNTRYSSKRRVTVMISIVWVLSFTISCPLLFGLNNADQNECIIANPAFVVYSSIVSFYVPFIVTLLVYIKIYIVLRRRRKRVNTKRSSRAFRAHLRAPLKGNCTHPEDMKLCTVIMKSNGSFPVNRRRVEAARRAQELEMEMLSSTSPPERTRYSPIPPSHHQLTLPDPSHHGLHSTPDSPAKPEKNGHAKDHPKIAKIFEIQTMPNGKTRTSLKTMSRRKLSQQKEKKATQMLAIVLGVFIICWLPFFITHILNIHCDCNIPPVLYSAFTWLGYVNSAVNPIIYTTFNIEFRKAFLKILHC

Experiment [15] shares this target. Briefly: Dopamine D2 receptor (DRD2) small molecule antagonists, cell-based qHTS assay (AID 1963595; active = well fitted inhibition curve with a large enough effect in the signal ratio in the repeat runs, with a control signal flat; the % refers to the signal ratio). Summed up:
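DRD2-HEK293; 0.1 mM Ro20-1724; cpd 10 min RT; NKH477 200 nM + quinpirole 12 nM, 30 min RT; HTRF cAMP (cAMP-d2/anti-cAMP cryptate), 665/620 nm ratio after 1 h.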

A short description of experiment [16]: G protein-coupled receptor (GPCR) small molecule agonists, calcium flux assay: HEK293 wild type cell line counter screen (AID 1920065). The procedure, abridged:
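Kinetic fluorescence at Ex/Em 480/540, recorded every second over 3 min, served as the read-out after compound addition. Each compound was tested at 15 concentrations in triplicate on cells pre-loaded with calcium dye for 1 h.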

The nature of experiment [17]: p53 small molecule agonists, cell-based qHTS assay with human liver microsomes (AID 1963577).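 Also: p53 response element beta-lactamase reporter cells with liver microsomes plus NADPH.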 The procedure, abridged: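 Reporter activation was measured by LiveBLAzer fluorescence intensity in p53RE-bla cells, which had been exposed to compounds for 16 h at 37 C alongside 0.5 mg/mL human liver microsomes and 0.5 mg/mL NADPH (final concentrations).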
For experiment [18], the target named is Muscarinic acetylcholine receptor M1 (Homo sapiens) (UniProt P11229). As to the kind of experiment: Cholinergic receptor muscarinic 1 (CHRM1) small molecule agonists, cell-based qHTS assay (AID 1963589). Also: nearly all actives have a fitted effect of over 35% in size. The procedure, abridged: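 Human M1 in stable CHO line; 18 h plating, 1 h dye load 37 C; cpd added (agonist mode); Ca2+ fluorescence kinetic read, 1 s intervals; 15 conc, 3 runs.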
Muscarinic acetylcholine receptor M1 (Homo sapiens), sequence (P11229 whole entry, looked up): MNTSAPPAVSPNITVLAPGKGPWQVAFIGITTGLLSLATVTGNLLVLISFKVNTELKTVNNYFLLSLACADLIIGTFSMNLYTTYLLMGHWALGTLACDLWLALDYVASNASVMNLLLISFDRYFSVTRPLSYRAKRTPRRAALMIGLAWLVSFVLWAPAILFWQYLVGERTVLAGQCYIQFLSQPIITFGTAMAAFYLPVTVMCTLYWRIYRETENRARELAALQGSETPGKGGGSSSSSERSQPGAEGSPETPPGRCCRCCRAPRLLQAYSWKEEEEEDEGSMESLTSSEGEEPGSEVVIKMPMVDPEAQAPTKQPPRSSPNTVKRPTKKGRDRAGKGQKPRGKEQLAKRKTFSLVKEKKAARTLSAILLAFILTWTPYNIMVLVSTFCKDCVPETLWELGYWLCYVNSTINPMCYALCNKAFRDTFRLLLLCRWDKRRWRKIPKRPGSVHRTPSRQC

Experiment [19] has the same target. Briefly: Cholinergic receptor muscarinic 1 (CHRM1) small molecule antagonists, cell-based qHTS assay (AID 1963588). Also: nearly all actives have a fitted effect of over 40% in size. The procedure, abridged:
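CHRM1-CHO calcium-flux assay, antagonist mode. Cells were seeded 18 h, dye-loaded 1 h at 37 C and given compound for 5 min at RT, then acetylcholine was added at 50nM. FDSS fluorescence was read 3 min; 15 concentrations, three runs.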

For experiment [20], the target named is Beta-2 adrenergic receptor (Homo sapiens) (UniProt P07550). Briefly: Adrenergic beta2 receptor (ADRB2) small molecule agonists, cell-based qHTS assay (AID 1963593).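 Also: CHO cells stably overexpressing human ADRB2.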 Summed up:
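CHO cells stably over-expressing ADRB2 were plated overnight at 37C, then dosed with compounds plus a stimulation mix containing 100uM IBMX and 25uM Ro-20-1724 for 0.5hr at room temperature. cAMP was measured by HTRF competition, 1hr.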

Results filed as inconclusive are left out. The source made the active and inactive calls. Unless noted, calls follow the shape of the full dose curve.

5-hydroxytryptamine receptor 2A (Homo sapiens), sequence (P28223 whole entry, looked up): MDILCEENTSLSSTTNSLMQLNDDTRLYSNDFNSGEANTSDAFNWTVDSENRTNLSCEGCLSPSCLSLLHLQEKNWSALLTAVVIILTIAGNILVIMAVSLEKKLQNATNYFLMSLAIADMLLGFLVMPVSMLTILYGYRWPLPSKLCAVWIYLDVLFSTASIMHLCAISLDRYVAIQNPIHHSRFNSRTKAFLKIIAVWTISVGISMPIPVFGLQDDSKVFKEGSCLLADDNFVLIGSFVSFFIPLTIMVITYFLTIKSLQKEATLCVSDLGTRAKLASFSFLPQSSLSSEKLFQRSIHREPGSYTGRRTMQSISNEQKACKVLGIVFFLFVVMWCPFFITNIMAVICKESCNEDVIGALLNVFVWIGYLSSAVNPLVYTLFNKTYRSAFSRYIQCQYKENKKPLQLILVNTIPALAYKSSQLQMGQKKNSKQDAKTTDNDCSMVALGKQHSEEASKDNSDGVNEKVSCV
Beta-2 adrenergic receptor (Homo sapiens), sequence (P07550 whole entry, looked up): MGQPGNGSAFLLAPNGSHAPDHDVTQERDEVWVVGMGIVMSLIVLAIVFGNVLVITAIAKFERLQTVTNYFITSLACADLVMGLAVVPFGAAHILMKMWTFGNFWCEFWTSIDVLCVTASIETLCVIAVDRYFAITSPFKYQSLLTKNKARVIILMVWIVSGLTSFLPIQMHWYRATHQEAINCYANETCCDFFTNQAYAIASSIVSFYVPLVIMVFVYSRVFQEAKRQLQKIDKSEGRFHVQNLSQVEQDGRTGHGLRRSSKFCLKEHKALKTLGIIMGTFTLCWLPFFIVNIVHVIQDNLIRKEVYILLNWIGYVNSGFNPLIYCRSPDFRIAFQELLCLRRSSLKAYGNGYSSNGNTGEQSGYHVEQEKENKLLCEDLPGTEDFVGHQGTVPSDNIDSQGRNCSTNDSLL

`O=C1[C@H](CC[C@H](O)c2ccc(F)cc2)[C@@H](c2ccc(O)cc2)N1c1ccc(F)cc1`: the Potency result in experiment [1], in experiment [2], in experiment [3], in experiment [4], in [5] and in experiment [6] was “inactive” throughout. For the same molecule, the Potency result in experiment [7], in [8], in experiment [9], in experiment [10], in experiment [11] and in [12] was “inactive” throughout. Further, the Potency result in [13], in experiment [14] and in experiment [15] was “inactive” in each case.

As for `OCC(CBr)(CBr)CBr`, the Potency entry in [1], in [2], in experiment [3], in [17], in experiment [4] and in [5] was “inactive” in each case. For the same molecule, the Potency entry in experiment [6], in [7], in experiment [8], in experiment [9], in experiment [18] and in experiment [11] was “inactive” throughout. For the same molecule, the Potency entry in [12], in experiment [13] and in experiment [14] was “inactive” each time. Besides, the result in [16] was inactive.

As for `COC(C)(C)CCCC(C)CC=O` (stereo unspecified), the Potency result in experiment [1], in experiment [2], in [3], in [17], in experiment [4] and in [5] was “inactive” each time. Besides, the Potency entry in [6], in experiment [7], in [8], in experiment [9], in [10] and in [19] was “inactive” in each case. The Potency entry in [18], in [11], in experiment [12], in [13] and in [14] was “inactive” throughout. Also, the result in experiment [16] was inactive.

As for `N#Cc1cscn1`, the Potency result in experiment [1], in [2], in [3], in experiment [17], in experiment [4] and in experiment [5] was “inactive” each time. Also, the Potency entry in experiment [6], in [7], in [8], in experiment [9], in experiment [10] and in experiment [19] was “inactive” in each case. Besides, the Potency result in experiment [11], in experiment [12], in experiment [13], in [14] and in experiment [15] was “inactive” in each case. Besides, in experiment [16], the outcome was inactive.

For `CN(C)CCc1c[nH]c2ccc(C[C@H]3COC(=O)N3)cc12`, the Potency result in [1], in experiment [2], in [3], in experiment [17], in [4] and in experiment [5] was “inactive” in each case. Besides, the Potency entry in experiment [6], in experiment [7], in experiment [8], in experiment [19], in [18] and in [11] was “inactive” each time. Besides, the Potency entry in [12], in experiment [13], in [20], in experiment [14] and in experiment [15] was “inactive” in each case. Moreover, the outcome in experiment [16] was inactive.

Regarding `O=C(O)CP(=O)(O)O`, the Potency entry in [1], in experiment [2], in experiment [3], in experiment [17], in [4] and in experiment [5] was “inactive” throughout. The Potency result in experiment [6], in experiment [7], in experiment [8], in experiment [9], in experiment [10] and in [19] was “inactive” in each case. Also, the Potency entry in experiment [12], in experiment [13], in experiment [14] and in experiment [15] was “inactive” throughout. Also, in experiment [16], the result was inactive.

Regarding `Cc1nccn1CC1CCc2c(c3ccccc3n2C)C1=O` (stereo unspecified), the Potency result in experiment [1], in experiment [2], in experiment [3], in experiment [17], in [4] and in experiment [5] was “inactive” throughout. Besides, the Potency entry in [6], in [7], in experiment [8], in experiment [11], in experiment [12] and in experiment [13] was “inactive” throughout. Moreover, the Potency result in experiment [20] and in experiment [14] was “inactive” each time. The outcome in experiment [16] was inactive.

As to `O=C(O)c1cc(Cl)cc(Cl)c1O`, the Potency entry in experiment [1], in [2], in experiment [3], in experiment [17], in experiment [5] and in [7] was “inactive” each time. For the same molecule, the Potency result in experiment [8], in [9], in [10], in experiment [19], in experiment [18] and in experiment [12] was “inactive” each time. Besides, the Potency entry in [13], in experiment [14] and in experiment [15] was “inactive” in each case. In [16], the result was inactive.

On to `COC(=O)CCc1ccc(OCC(O)CNC(C)C)cc1` (stereo unspecified), for which the Potency entry in [1], in [2], in experiment [3], in experiment [17], in experiment [4] and in experiment [5] was “inactive” throughout. In addition, the Potency entry in [6], in [8], in [11], in experiment [12] and in experiment [15] was “inactive” each time. The outcome in experiment [16] was inactive. Also, the Potency in [13] was 9.44 µM (active).
